# Measured values reported in PubChem BioAssay (Tox21).
# Inconclusive results are not listed. A call without a number means that no potency is given here. A number with no mark means an inactive call. Active and inactive are the calls of the source. Unless noted, the call rests on the fitted dose curve; in most records, active means well fitted curve in the direction sought with a large enough effect in the repeat runs; inconclusive means weak or mixed curves; inactive means no such curve, though single readings can be large; an effect the other way counts as inactive or inconclusive.
# Columns and labels:
# [1] = qHTS assay to identify small molecule agonists of the vitamin D receptor (VDR) signaling pathway - cell viability counter screen (AID 743224); further: series mostly up to about 63 µM; nearly all actives have a fitted effect of over 50% in size
# Outline: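 Luminescence from CellTiter-Glo, read after 30 min at room temperature, reports viability of VDR-bla cells treated with compounds for 16 h at 37C in the wells used for the beta-lactamase FRET read.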
# [2] = qHTS assay to identify small molecule antagonists of the vitamin D receptor (VDR) signaling pathway - cell viability counter screen (AID 743225); further: nearly all actives have a fitted effect of over 50% in size
# Outline: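 VDR-bla HEK 293T cells, 4 h pre-incubation at 37C, then compound plus 1-alpha,25-dihydroxyvitamin D3 (3 nM final) for 16 h. After the beta-lactamase FRET read, CellTiter-Glo was added to the same wells; luminescence after 30 min at room temperature.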
# [3] = qHTS assay to identify small molecule agonists of the NFkB signaling pathway (AID 1159509; active means well fitted curve in the direction sought with a large enough effect in the signal ratio in the repeat runs, not every such curve was filed as active; the % refers to the signal ratio; further: series mostly up to about 61 µM)
# Outline: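 NFkB-bla ME-180 cells carry a beta-lactamase reporter under an NF-kB response element. They were plated overnight, then exposed to compounds for 5 h at 37 C. Read-out is LiveBLAzer FRET after 1.5 hr at room temperature (405 nm excitation; 460/530 nm emission).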
# [4] = qHTS assay to identify small molecule agonists of the NFkB signaling pathway - cell viability counter screen (AID 1159515; calls by dose curve; further: series mostly up to about 61 µM; nearly all actives have a fitted effect of over 55% in size)
# Outline: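 Luminescence from CellTiter-Glo (30 min, room temperature) gives viability, measured in the same wells as the beta-lactamase reporter read. Cells were NFkB-bla ME-180, 2,000 per well, treated 5 hr with compounds.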
# [5] = qHTS assay to identify small molecule agonists of the endoplasmic reticulum stress response signaling pathway - cell viability counter screen (AID 1159517; calls by dose curve;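 further: HeLa cells carrying an ER stress response element beta-lactamase reporter; series mostly up to about 61 µM; nearly all actives have a fitted effect of over 50% in size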)
# Outline: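 HeLa cells carrying an ESRE-driven beta-lactamase reporter receive compound for 5 hr at 37 C. Cell viability is then gauged with CellTiter-Glo by luminescence, 30 min at room temperature.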
# [6] = qHTS assay to identify small molecule antagonists of the retinoid-related orphan receptor gamma (ROR-gamma) signaling pathway - cell viability counter screen (AID 1159520); further: nearly all actives have a fitted effect of over 50% in size
# Outline: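 Cytotoxicity was read from cellular ATP (CellTiter-Glo luminescence) after 16 hr at 37 C with 1 uM doxycycline induction. The inducer was added 2 hr after compound transfer to Tet-on ROR gamma CHO cells.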
# [7] = molecular target: Nuclear receptor ROR-gamma (Homo sapiens) (UniProt P51449); assay: qHTS assay to identify small molecule antagonists of the retinoid-related orphan receptor gamma (ROR-gamma) signaling pathway (AID 1159521)
# Outline: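 Tet-on RORγ CHO cells carrying a ROR response element–luciferase reporter were pretreated with compounds for 2 h, then induced with 1 uM (final) doxycycline hyclate for 16 h at 37 C. Antagonism was read as decreased ONE-Glo luminescence.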
# [8] = qHTS assay to identify small molecule agonists of the AP-1 signaling pathway - cell viability counter screen (AID 1159525; calls by dose curve; further: nearly all actives have a fitted effect of over 55% in size)
# Outline: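 Luminescent ATP readout (Cell Titer Glo, 30 min RT), normalised to DMSO and tetra n-octyl ammonium bromide controls. Cells were ME-180 AP-1-bla in 0.5% dialyzed FBS Opti-MEM, with a 5 h, 37 °C compound exposure.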
# [9] = qHTS assay to identify small molecule agonists of the AP-1 signaling pathway (AID 1159526; calls by dose curve)
# [10] = qHTS assay to identify small molecule agonists of the RXR signaling pathway - cell viability counter screen (AID 1159529)
# Outline: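 RXR-alpha-UAS-bla HEK 293T cells in medium with 2% charcoal-stripped FBS were preincubated 5 hr, then exposed to compounds for 16 hr at 37 C. Viability was read as CellTiter-Glo luminescence after 30 min at room temperature.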
# [11] = qHTS assay to identify small molecule antagonists of the retinoid acid receptor (RAR) signaling pathway - cell viability counter screen (AID 1159551); further: nearly all actives have a fitted effect of over 35% in size
# Outline: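 Luminescent ATP quantitation (CellTiter-Glo) gave cell viability in C3RL4 cells exposed to test chemicals for 6 h at 37 C alongside 1 uM final retinol.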
# [12] = qHTS assay to identify small molecule antagonists of the retinoic acid receptor (RAR) signaling pathway (AID 1159552; further: nearly all actives have a fitted effect of over 50% in size)
# Outline: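 RARE-luc C3RL4 cells; cpds + 1 uM (final) retinol, 6 hr, 37 C/5% CO2; luciferase reagent, 30 min RT, luminescence readout. Inhibitors of retinol-driven signal scored.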
# [13] = qHTS assay to identify small molecule agonists of the retinoic acid receptor (RAR) signaling pathway (AID 1159553); further: potency means the concentration at half of the fitted maximal effect
# Outline: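 Luminescence from a RARE-driven luciferase reporter in C3RL4 cells served as the read-out, measured after 30 min with detection reagent at room temperature. Compounds in DMSO were applied for 6 hr at 37 C following overnight seeding.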
# [14] = molecular target: Retinoic acid receptor RXR-alpha (Homo sapiens) (UniProt P19793); assay: qHTS assay to identify small molecule agonists of the RXR signaling pathway (AID 1159527; calls by dose curve; further: nearly all actives have a fitted effect of over 35% in size)
# Retinoic acid receptor RXR-alpha (Homo sapiens), sequence (P19793 whole entry, looked up): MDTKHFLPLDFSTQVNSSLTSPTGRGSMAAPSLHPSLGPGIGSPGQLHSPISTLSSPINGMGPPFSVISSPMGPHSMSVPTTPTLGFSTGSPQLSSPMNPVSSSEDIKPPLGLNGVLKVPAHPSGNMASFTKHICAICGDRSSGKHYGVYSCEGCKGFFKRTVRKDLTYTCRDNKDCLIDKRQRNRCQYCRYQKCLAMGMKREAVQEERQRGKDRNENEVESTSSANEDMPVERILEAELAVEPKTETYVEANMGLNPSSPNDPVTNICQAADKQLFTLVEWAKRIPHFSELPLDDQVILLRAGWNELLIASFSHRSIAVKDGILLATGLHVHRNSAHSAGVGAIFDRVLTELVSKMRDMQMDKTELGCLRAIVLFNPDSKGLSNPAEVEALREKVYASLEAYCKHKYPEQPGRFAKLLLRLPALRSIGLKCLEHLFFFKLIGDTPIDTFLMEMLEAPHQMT
# Outline: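 GeneBLAzer RXR-alpha-UAS-bla HEK 293T cells in medium with 2% charcoal-stripped FBS, pre-incubated 5 hr at 37 C, then exposed to compounds 16 hr. Beta-lactamase reporter read by FRET substrate, 2 hr room temperature, 460/530 nm emission.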
# [15] = qHTS assay to identify small molecule agonists of the endoplasmic reticulum stress response signaling pathway (AID 1159516; active means well fitted activation curve with a large enough effect in the signal ratio in the repeat runs, not every such curve was filed as active; the % refers to the signal ratio)
# Outline: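 Read-out is beta-lactamase cleavage of a FRET substrate (405 nm excitation; 460 and 530 nm emissions) in ESRE-bla HeLa cells after a 5 hr compound exposure at 37 C. Substrate incubation ran 2 hr at room temperature.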
# [16] = qHTS assay to identify small molecule antagonists of the estrogen related receptor (ERR) signaling pathway (AID 1224819)
# Outline: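 Seed ERR cells 2,000/well; rest 6 h at 37 C/5% CO2; pin compounds in DMSO; incubate 18 h at 37 C; add One-Glo; wait 30 min at room temperature; measure luminescence.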
# [17] = qHTS assay to identify small molecule agonists of the estrogen related receptor (ERR) signaling pathway (AID 1224820)
# Outline: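 ERR reporter cell line (from NTP), 2,000 cells/well, incubated 6 h before compound addition, then 18 h at 37 C. Luminescence measured 30 min after One-Glo reagent at room temperature.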
# [18] = qHTS assay to identify small molecule antagonists of the estrogen related receptor (ERR) signaling pathway - cell viability counter screen (AID 1224818);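 further: series mostly up to about 46 µM; viability measured after 17.5 h of compound exposure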
# Outline: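 Multiplexed counter screen to separate cytotoxic compounds from true ERR modulators. ERR cells received DMSO-dissolved compounds after a 6 h pre-incubation, were exposed 17.5 h at 37 C, then assayed with CellTiter-Fluor fluorescence.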
# [19] = qHTS assay to identify small molecule antagonists of the estrogen related receptor signaling pathway with the pleiotropic PPARgamma coactivator (PGC) cell viability counter screen (AID 1224822;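 further: series mostly up to about 46 µM; viability read after 17.5 h compound exposure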)
# Outline: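 Cells: PGC/ERR, 2,000/well, 1536-well format. Pre-incubation 6 h, 37 C/5% CO2. Compound exposure 17.5 h, 37 C. Detection: CellTiter-Fluor, 30 min, fluorescence.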
compound,measurement,setting,value
COc1ccc(/C(C)=C/C(=O)O)c(OC)c1,outcome,[1],inactive
same,outcome,[2],inactive
same,outcome,[3],inactive
same,outcome,[4],inactive
same,outcome,[5],inactive
same,Potency,[6],inactive
same,Potency,[7],inactive
same,outcome,[8],inactive
same,Potency,[9],inactive
same,Potency,[10],inactive
same,outcome,[11],inactive
Cc1c(-c2cccnc2)c2ccccc2n1CCCCC(=O)O,outcome,[1],inactive
same,outcome,[2],inactive
same,outcome,[3],inactive
same,outcome,[4],inactive
same,outcome,[5],inactive
same,Potency,[6],inactive
same,Potency,[7],inactive
same,outcome,[8],inactive
same,Potency,[9],inactive
same,Potency,[10],inactive
same,outcome,[11],inactive
same,outcome,[12],inactive
same,Potency,[13],43.3 µM (active)
CC1(C)[C@@H]2CC[C@]3(C2)[C@@H]1C(=O)CCC3(C)C,outcome,[1],inactive
same,outcome,[2],inactive
same,outcome,[3],inactive
same,outcome,[4],inactive
same,outcome,[5],inactive
same,Potency,[6],inactive
same,Potency,[7],inactive
same,outcome,[8],inactive
same,outcome,[14],inactive
same,Potency,[10],inactive
same,outcome,[11],inactive
same,outcome,[12],inactive
same,Potency,[13],inactive
CC(C)=CCC/C(C)=C/C=N/O,outcome,[1],inactive
same,outcome,[3],inactive
same,outcome,[15],inactive
same,outcome,[5],inactive
same,Potency,[6],inactive
same,Potency,[7],inactive
same,outcome,[8],inactive
same,Potency,[9],inactive
same,Potency,[10],inactive
same,outcome,[11],inactive
same,outcome,[12],inactive
same,Potency,[13],inactive
O=C(OCCCCCOC(=O)c1ccccc1)c1ccccc1,outcome,[1],inactive
same,outcome,[2],inactive
same,outcome,[3],inactive
same,outcome,[4],inactive
same,outcome,[15],inactive
same,outcome,[5],inactive
same,outcome,[8],inactive
same,Potency,[9],inactive
same,Potency,[10],inactive
same,outcome,[11],inactive
same,outcome,[12],inactive
CCc1ccc(C(=O)C(C)CN2CCCCC2)cc1 (stereo not drawn),outcome,[1],inactive
same,outcome,[2],inactive
same,outcome,[3],inactive
same,outcome,[15],inactive
same,outcome,[5],inactive
same,Potency,[6],inactive
same,Potency,[7],inactive
same,outcome,[8],inactive
same,Potency,[9],inactive
same,Potency,[10],inactive
same,outcome,[11],inactive
same,outcome,[12],inactive
same,Potency,[13],inactive
C1CCN(CN2CCCCC2)CC1,outcome,[1],inactive
same,outcome,[2],inactive
same,outcome,[3],inactive
same,outcome,[4],inactive
same,outcome,[15],inactive
same,outcome,[5],inactive
same,Potency,[7],inactive
same,outcome,[8],inactive
same,Potency,[9],inactive
same,outcome,[11],inactive
C=CC(=O)NC(C)(C)C,outcome,[1],inactive
same,outcome,[2],inactive
same,outcome,[3],inactive
same,outcome,[4],inactive
same,outcome,[5],inactive
same,Potency,[6],inactive
same,Potency,[7],inactive
same,outcome,[8],inactive
same,Potency,[9],inactive
same,Potency,[10],inactive
same,outcome,[11],inactive
same,outcome,[12],inactive
same,Potency,[13],inactive
CCCCCCCCS,outcome,[1],inactive
same,outcome,[2],inactive
same,outcome,[3],inactive
same,outcome,[4],inactive
same,outcome,[5],inactive
same,Potency,[6],inactive
same,Potency,[7],inactive
same,outcome,[8],inactive
same,Potency,[9],inactive
same,Potency,[10],inactive
same,outcome,[11],inactive
same,outcome,[12],inactive
same,Potency,[13],inactive
Cc1nc2sccn2c(=O)c1CCN1CCC(=C(c2ccc(F)cc2)c2ccc(F)cc2)CC1,outcome,[1],inactive
same,outcome,[3],inactive
same,outcome,[4],inactive
same,outcome,[5],inactive
same,Potency,[6],inactive
same,Potency,[7],inactive
same,outcome,[8],inactive
same,Potency,[9],inactive
same,outcome,[11],inactive
same,outcome,[12],inactive
same,Potency,[13],inactive
same,Potency,[16],19.6 µM (active)
same,outcome,[17],inactive
NC(=O)c1ccccc1,outcome,[1],inactive
same,outcome,[2],inactive
same,outcome,[3],inactive
same,outcome,[4],inactive
same,outcome,[5],inactive
same,Potency,[6],inactive
same,Potency,[7],inactive
same,outcome,[8],inactive
same,Potency,[9],inactive
same,outcome,[11],inactive
same,Potency,[13],inactive
same,outcome,[18],inactive
same,outcome,[19],inactive
FC(F)(Cl)C(F)(Cl)Cl,outcome,[1],inactive
same,outcome,[3],inactive
same,outcome,[4],inactive
same,outcome,[5],inactive
same,Potency,[6],inactive
same,Potency,[7],inactive
same,outcome,[8],inactive
same,Potency,[9],inactive
same,outcome,[11],inactive
CC(C)NC(=O)c1ccccc1N,outcome,[1],inactive
same,outcome,[2],inactive
same,outcome,[3],inactive
same,outcome,[4],inactive
same,outcome,[15],inactive
same,outcome,[5],inactive
same,Potency,[7],inactive
same,outcome,[8],inactive
same,Potency,[9],inactive
same,outcome,[11],inactive
same,outcome,[12],inactive
same,Potency,[13],inactive
CCCCCCCCCCCCCCCCN,outcome,[1],inactive
same,outcome,[2],inactive
same,outcome,[3],inactive
same,outcome,[4],inactive
same,outcome,[5],inactive
same,Potency,[6],inactive
same,Potency,[7],inactive
same,outcome,[8],inactive
same,outcome,[14],inactive
same,outcome,[11],inactive
same,outcome,[12],inactive
same,Potency,[13],inactive
COc1ccc(C(=O)Nc2ccccc2)cc1[N+](=O)[O-],outcome,[1],inactive
same,outcome,[2],inactive
same,outcome,[3],inactive
same,outcome,[4],inactive
same,outcome,[5],inactive
same,Potency,[6],inactive
same,Potency,[7],inactive
same,outcome,[8],inactive
same,Potency,[9],inactive
same,outcome,[11],inactive
same,outcome,[12],inactive
same,Potency,[13],30.9 µM (active)
CCCCCCOC(=O)c1ccccc1,outcome,[1],inactive
same,outcome,[3],inactive
same,outcome,[4],inactive
same,outcome,[5],inactive
same,Potency,[7],inactive
same,outcome,[8],inactive
same,Potency,[9],inactive
same,outcome,[11],inactive
same,outcome,[12],inactive
same,Potency,[13],inactive
O=C(c1ccco1)N1CCNCC1,outcome,[1],inactive
same,outcome,[2],inactive
same,outcome,[3],inactive
same,outcome,[4],inactive
same,outcome,[15],inactive
same,outcome,[5],inactive
same,Potency,[7],inactive
same,outcome,[8],inactive
same,outcome,[14],inactive
same,outcome,[11],inactive
same,outcome,[12],inactive
same,Potency,[13],inactive
C(/C=C/C=C/Nc1ccccc1)=Nc1ccccc1,outcome,[1],inactive
same,outcome,[2],inactive
same,outcome,[3],inactive
same,outcome,[4],inactive
same,outcome,[5],inactive
same,Potency,[7],inactive
same,outcome,[8],inactive
same,Potency,[9],inactive
same,Potency,[10],inactive
same,outcome,[11],inactive
same,outcome,[12],inactive
same,Potency,[13],inactive
COC=O,"viability change, negative = cytotoxic",[2],18% [at 6.95 µM]
same,activation,[3],0.465% [at 6.95 µM]
same,"activity, negative = cytotoxic",[4],-3.71% [at 6.95 µM]
same,"activity change, negative = cytotoxicity",[5],-18.1% [at 6.95 µM]
same,"activity change, negative = inhibition",[7],-0.709% [at 8.39 µM]
same,"viability change, negative = cytotoxic",[8],12.8% [at 6.97 µM]
same,activation,[9],-1.7% [at 6.97 µM]
same,"activity change, negative = cytotoxicity",[11],0.256% [at 8.39 µM]
same,"activity, negative = inhibition",[12],-0.361% [at 8.39 µM]
same,activation,[13],3.97% [at 8.36 µM]
CC/C=C\CCO,outcome,[4],inactive
CC/C=C/CCO,outcome,[4],inactive
O=C(NC1CCN(CCc2c[nH]c3ccccc23)CC1)c1ccccc1,outcome,[14],inactive
C=CC(=O)OCCCCCCCCCC,outcome,[14],inactive
